Screening data: PubChem, National Center for Advancing Translational Sciences (NCATS)
In the library only some 11% were active in any assay of this set; here they are far more common.
Pf growth 48h – P. falciparum growth inhibition at 48 hours (one generation). P. falciparum luciferase growth in erythrocytes, 48 h. Potency, µM (highest dose often 28.7 µM), without a hit: top-dose activity change, negative = inhibition, usual class: inhibitors. actives 5.9% (n = 310,000). AID 504832
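Luciferase-expressing P. falciparum in infected erythrocytes (2% hematocrit, 0.1% parasitemia final) in RPMI 1640/0.5% Albumax were exposed to compound for 48 hours at 37 C, 5% CO2; growth read as luminescence.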
HCV inh – inhibitors of hepatitis C virus infection | actives 3.4% (n = 340,000) | Potency, µM (series often up to 41.8 µM), for inactives: top-dose activity change, negative = inhibition, actives largely listed as inhibitors | AID 651820 | Huh7.5.1 HCVcc-Cre infection, luciferase reporter, 44 h
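Cells (1,000/well) were plated 4 h before compound, then infected with HCVcc-Cre virus (~0.5 moi). After 44 h further culture, infection was read as luciferase luminescence following a 15 min substrate incubation at room temperature.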
AmpC inh detg – inhibitors of E. coli AmpC beta-lactamase with detergent. P00811. AmpC hydrolysis of nitrocefin, absorbance 480 nm, 0.01% Triton. Potency, µM (doses to about 114 µM), for inactives: top-dose activity change, negative = inhibition, usual class: inhibitors. actives 0.041% (n = 370,000). AID 485294;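 further: 0% = no-compound wells and -100% = no-enzyme wells; nearly all actives have a fitted effect of over 25% in size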
Target sequence (P00811 whole entry, looked up): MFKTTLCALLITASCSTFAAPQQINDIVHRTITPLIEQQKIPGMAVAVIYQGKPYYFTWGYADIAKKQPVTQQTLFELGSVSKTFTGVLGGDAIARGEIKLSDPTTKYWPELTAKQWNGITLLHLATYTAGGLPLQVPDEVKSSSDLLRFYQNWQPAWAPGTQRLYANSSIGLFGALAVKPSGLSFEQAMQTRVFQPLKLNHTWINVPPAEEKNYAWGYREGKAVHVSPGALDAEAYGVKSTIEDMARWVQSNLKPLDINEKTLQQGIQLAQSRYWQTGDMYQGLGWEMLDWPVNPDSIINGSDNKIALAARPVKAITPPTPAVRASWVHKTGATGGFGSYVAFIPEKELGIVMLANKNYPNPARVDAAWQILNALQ
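20 mM phosphate pH 7.0 + 0.01% (detergent screen) or 0.0001% Triton X-100; 5.3 nM AmpC reagent; cpd preinc 15 min RT; nitrocefin (800 uM stock) to start; A480 q20 s × 4 min; Activity was normalised to no-enzyme and no-compound control wells.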
Pf growth 96h – inhibits malaria parasite growth, 96 h; Potency, µM (series often up to 28.7 µM), for inactives: at the top dose activity change, negative = inhibition, most hits filed as inhibitors; actives 6.9% (n = 320,000); P. falciparum luciferase reporter growth, 96 h
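Parasite growth measured via integrated firefly luciferase reporter in P. falciparum. Infected erythrocytes at 2% hematocrit, 0.05% parasitemia final were treated 96 hours at 37 C under 5% CO2, and luminescence was read.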
AmpC inh no detg – blocks E. coli AmpC beta-lactamase in detergent-free assay; AID 485341; Potency, µM (top dose mostly 57.1 µM), without a hit: at the top dose activity change, negative = inhibition, most hits filed as inhibitors; actives 0.52% (n = 330,000); AmpC nitrocefin hydrolysis, absorbance 480 nm, 0.0001% Triton;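 further: plate controls were no compound for no effect and no enzyme for full effect; nearly all actives have a fitted effect of over 20% in size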
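AmpC (5.3 nM in the dispensed reagent) in 20 mM phosphate pH 7.0 with 0.01% (detergent screen) or 0.0001% Triton X-100 was preincubated with compounds for 15 min at room temperature. Nitrocefin was then added from an 800 uM solution, and hydrolysis was followed at 480 nm.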
AMA1 RON2 block – AMA1-RON2 (P. falciparum) interaction inhibition | AID 720542 | AlphaScreen AMA1-biotinylated RON2 peptide binding | Potency, µM (highest dose often 58.2 µM), for inactives: at the highest dose activity change, negative = inhibition, usual class: inhibitors | actives 0.2% (n = 360,000);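 further: 0% = vehicle wells and -100% = peptide control; nearly all actives have a fitted effect of over 45% in size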
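AMA1 (3D7) with his tag at 25 nM final met compounds first, then biotinylated RON2 peptide at 25 nM; detection used donor plus acceptor beads, 10 µg/mL apiece, read by AlphaScreen after 30 min at room temperature.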
An asterisk follows results filed as active; [ ] = remark or other dose. The call rests on the fitted dose curve; in most records, active means well fitted curve in the direction sought with a large enough effect; inconclusive means small, poorly fitted or top-dose-only effect, or another doubt; inactive means no such curve, though single readings can be large; an effect the other way counts as inactive or inconclusive. Unless noted, on the % scale 0 is the no-effect control and ±100 the full control effect; potency means the concentration at half of the fitted maximal effect.

How did COC(=O)[C@@H]1CC[C@H](C)[C@@H](c2ccc(C)cc2)N1C(=O)c1ccc(/C=N/OC[C@@H](O)[C@H]2O[C@@H]3OC(C)(C)O[C@@H]3[C@H]2O)cc1 do in these assays?
Pf growth 48h: inconclusive; HCV inh: 4.4%[8.37 µM]; AmpC inh detg: inconclusive; Pf growth 96h: inconclusive; AmpC inh no detg: 273.2%

Results for Cc1ccc(/C=N/Nc2nc(C(C)(C)C)cs2)o1 ?
Pf growth 48h: inconclusive; HCV inh: inconclusive; AmpC inh detg: -5.1%; Pf growth 96h: -8.6%; AmpC inh no detg: -53.1%; AMA1 RON2 block: 42.5%

How did CC(=O)N1CCc2[nH]c3ccc(C)cc3c2C1 do in these assays?
Pf growth 48h: 5.1%; HCV inh: -18.3%; AmpC inh detg: inconclusive; Pf growth 96h: 23.2%; AmpC inh no detg: -5.5%; AMA1 RON2 block: 4.2%

How did CCN(CC)c1cc(C)nc2nc(-c3ccc(C)cc3)nn12 do in these assays?
AmpC inh detg: -3.1%

Results for COc1ccc2c(c1)c(C(C)=O)c(C)n2CCc1ccc(OC)c(OC)c1 ?
Pf growth 48h: -1.6%; HCV inh: inconclusive; AmpC inh detg: inconclusive; Pf growth 96h: 3.6%; AmpC inh no detg: 96.3%; AMA1 RON2 block: -6.2%

How did CCC(CC)C(=O)c1c[nH]c(C(=O)NCCCN2CCOCC2)c1 do in these assays?
Pf growth 48h: 7.0%; HCV inh: 21.0%; AmpC inh detg: -3.8%; Pf growth 96h: 67.0%; AmpC inh no detg: -26.1%; AMA1 RON2 block: 8.7%

Results for O=C1CSC2(C(=O)N(Cc3c(F)cccc3Cl)c3ccccc32)N1c1ccc(F)c(F)c1 (stereo not drawn) ?
AmpC inh detg: 5.5%

What do the screens show for `Cc1cc(C)cc(NC(=S)/C(=C(\[O-])c2ccc(Cl)cc2Cl)[n+]2ccccc2)c1`?
Pf growth 48h: -23.5%; HCV inh: -6.4%; AmpC inh detg: -10.3%; Pf growth 96h: -17.5%; AmpC inh no detg: 13.7%[11.4 µM]; AMA1 RON2 block: 14.5%

Results for CCCCNC(=O)CSc1cc(=O)n(C)c2ccccc12 ?
Pf growth 48h: 11.3%; HCV inh: -18.4%; AmpC inh detg: -8.4%; Pf growth 96h: 0.208µM*; AmpC inh no detg: 0.2%; AMA1 RON2 block: 0.0%

How did COc1ccc(-n2nc(C(=O)NCC(=O)NCCCN3CC(C)CC(C)C3)c3ccccc3c2=O)cc1Cl (stereo not drawn) do in these assays?
Pf growth 48h: 6.57µM*; HCV inh: inconclusive; AmpC inh detg: 1.2%; Pf growth 96h: 28.8%; AmpC inh no detg: 98.9%; AMA1 RON2 block: -2.1%

Results for COc1ccc(CC(=O)c2ccc(OC)c(OC)c2C)cc1OC ?
Pf growth 48h: inconclusive; HCV inh: inconclusive; AmpC inh detg: -1.9%; Pf growth 96h: 10.4µM*; AmpC inh no detg: -3.5%; AMA1 RON2 block: 2.5%

What do the screens show for `CCCn1c(N)c(N2CCCCC2)c(=O)n(CC(=O)Nc2ccccc2)c1=O`?
HCV inh: 5.8%; AmpC inh detg: inconclusive; Pf growth 96h: -2.2%; AmpC inh no detg: -23.9%; AMA1 RON2 block: -18.0%

What do the screens show for `O=C(CN1CCCCC1)N1c2ccccc2CCc2ccccc21`?
HCV inh: -2.6%; AmpC inh detg: -4.5%; Pf growth 96h: inconclusive; AmpC inh no detg: -11.8%; AMA1 RON2 block: 1.9%

Results for CCCOc1ccc(C2NC(=S)NC(c3ccccc3)=C2C(=O)Nc2ccc(C)cc2)cc1OC (stereo not drawn) ?
Pf growth 48h: 2.62µM*; HCV inh: inconclusive; AmpC inh detg: 5.8%; Pf growth 96h: -21.1%; AmpC inh no detg: -16.4%; AMA1 RON2 block: 9.9%

How did O=C(c1cccc([N+](=O)[O-])c1)N1CCN(C/C=C/c2ccccc2)CC1 do in these assays?
Pf growth 48h: inconclusive; HCV inh: -6.6%; AmpC inh detg: 8.9%; Pf growth 96h: inconclusive; AmpC inh no detg: 110.7%; AMA1 RON2 block: -10.5%

How did COc1ccc2c(c1OC)C(=O)N1N=C(c3ccc(Cl)cc3)CC21 (stereo not drawn) do in these assays?
Pf growth 48h: 5.86µM*; HCV inh: -14.4%; AmpC inh detg: inconclusive; Pf growth 96h: -16.2%; AmpC inh no detg: -4.8%; AMA1 RON2 block: 7.5%
